1 sequence from publication PMC7862700, “An all-to-all approach to the identification of sequence-specific readers for epigenetic DNA modifications on cytosine” can be followed below.

Holding throughout (assay): DAPPL (digital affinity profiling via proximity ligation, sequencing); 10 mM Tris-HCl pH 7.5, 50 mM NaCl, 1 mM DTT, 4% glycerol, room temperature, 30 min; GST-TFs on glutathione beads, 16-mer random dsDNA library, 0.1% formaldehyde crosslink after washing; high values mean tight binding
One assay concerns the target T1, FLI1 (Homo sapiens, UniProt Q01543 1-452).
T1 sequence: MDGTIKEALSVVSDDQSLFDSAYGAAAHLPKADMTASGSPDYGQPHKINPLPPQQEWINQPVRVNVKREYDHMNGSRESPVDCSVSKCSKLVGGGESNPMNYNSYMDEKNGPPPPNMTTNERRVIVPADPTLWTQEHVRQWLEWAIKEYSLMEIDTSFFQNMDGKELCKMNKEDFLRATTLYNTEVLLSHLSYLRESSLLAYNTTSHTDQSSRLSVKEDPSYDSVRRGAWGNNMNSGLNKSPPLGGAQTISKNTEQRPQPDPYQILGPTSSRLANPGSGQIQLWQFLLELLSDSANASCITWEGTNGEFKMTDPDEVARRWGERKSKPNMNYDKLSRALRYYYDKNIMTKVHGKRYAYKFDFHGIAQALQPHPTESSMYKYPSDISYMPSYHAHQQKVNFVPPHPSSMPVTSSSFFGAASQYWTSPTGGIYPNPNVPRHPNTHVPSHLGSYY
Conditions: protein: recombinant; tags: N-terminal GST; dsDNA, one strand shown. The method in brief: (§1)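 Binding signal is given per hexamer as its read frequency for a factor divided by its frequency in the tag-only sample. GST-fused human transcription factors were expressed in yeast, captured on glutathione beads, barcoded with DNA and pooled with that sample, then incubated with 200 nmole of a 16-mer random double-stranded DNA library in Tris/NaCl/DTT/glycerol buffer for 30 min at room temperature. The pools were then washed, crosslinked, proximity-ligated, amplified by PCR and sequenced on an Illumina NextSeq500.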

The next assay deals with T2, ELK1 (Homo sapiens, UniProt P19419 1-428).
T2 sequence: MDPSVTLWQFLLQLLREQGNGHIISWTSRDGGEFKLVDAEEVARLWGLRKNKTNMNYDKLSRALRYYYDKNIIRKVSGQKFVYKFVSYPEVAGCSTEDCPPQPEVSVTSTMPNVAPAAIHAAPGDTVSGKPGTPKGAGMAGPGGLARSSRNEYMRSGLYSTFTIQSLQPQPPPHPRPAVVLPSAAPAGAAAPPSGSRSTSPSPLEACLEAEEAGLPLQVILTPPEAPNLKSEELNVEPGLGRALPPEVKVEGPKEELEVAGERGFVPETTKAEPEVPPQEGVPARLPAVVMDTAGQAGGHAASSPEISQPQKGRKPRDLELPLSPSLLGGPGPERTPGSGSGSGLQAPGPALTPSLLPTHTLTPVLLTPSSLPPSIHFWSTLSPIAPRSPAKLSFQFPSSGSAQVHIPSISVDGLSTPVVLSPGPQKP
Conditions: protein: recombinant; tags: N-terminal GST; dsDNA, one strand shown. The method in brief:
as §1

A further assay addresses T3, GABPA (Homo sapiens, UniProt Q06546 1-454).
T3 sequence: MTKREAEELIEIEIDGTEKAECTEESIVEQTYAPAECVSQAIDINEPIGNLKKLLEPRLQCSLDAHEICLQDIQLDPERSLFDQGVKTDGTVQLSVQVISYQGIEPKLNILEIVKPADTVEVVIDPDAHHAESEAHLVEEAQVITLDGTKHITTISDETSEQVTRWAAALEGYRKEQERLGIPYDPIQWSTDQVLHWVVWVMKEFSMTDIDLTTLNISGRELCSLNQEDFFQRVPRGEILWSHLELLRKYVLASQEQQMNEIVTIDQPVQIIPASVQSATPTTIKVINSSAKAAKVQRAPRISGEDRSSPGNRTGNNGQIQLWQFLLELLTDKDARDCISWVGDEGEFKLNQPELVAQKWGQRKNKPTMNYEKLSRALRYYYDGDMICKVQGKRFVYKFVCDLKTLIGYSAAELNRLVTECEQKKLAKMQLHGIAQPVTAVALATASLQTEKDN
Conditions: protein: recombinant; tags: N-terminal GST; dsDNA, one strand shown. Summed up: as §1

Another assay addresses T4, ERG (Homo sapiens, UniProt P11308 1-479).
T4 sequence: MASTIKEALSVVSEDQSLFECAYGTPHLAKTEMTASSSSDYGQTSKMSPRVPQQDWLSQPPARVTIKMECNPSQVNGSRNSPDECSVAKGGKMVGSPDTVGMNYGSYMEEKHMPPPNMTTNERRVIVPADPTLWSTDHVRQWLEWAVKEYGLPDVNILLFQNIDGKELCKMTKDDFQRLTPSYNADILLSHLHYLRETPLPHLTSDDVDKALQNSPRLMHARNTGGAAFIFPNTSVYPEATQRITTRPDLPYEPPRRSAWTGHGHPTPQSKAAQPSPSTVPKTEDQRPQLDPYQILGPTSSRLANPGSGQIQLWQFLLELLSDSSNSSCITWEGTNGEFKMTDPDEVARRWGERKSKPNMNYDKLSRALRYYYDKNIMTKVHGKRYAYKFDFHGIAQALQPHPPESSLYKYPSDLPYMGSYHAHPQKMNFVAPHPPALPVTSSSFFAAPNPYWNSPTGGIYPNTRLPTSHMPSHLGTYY
The settings on record: protein: recombinant; tags: N-terminal GST; dsDNA, one strand shown. Summed up:
as §1

For the next assay, the target named is ELF1 (Homo sapiens, UniProt P32519 1-619). The settings on record: protein: recombinant; tags: N-terminal GST; dsDNA, one strand shown. Summed up: as §1
For another assay, the target named is T5, EHF (Homo sapiens, UniProt Q9NZC4 1-300).
T5 sequence: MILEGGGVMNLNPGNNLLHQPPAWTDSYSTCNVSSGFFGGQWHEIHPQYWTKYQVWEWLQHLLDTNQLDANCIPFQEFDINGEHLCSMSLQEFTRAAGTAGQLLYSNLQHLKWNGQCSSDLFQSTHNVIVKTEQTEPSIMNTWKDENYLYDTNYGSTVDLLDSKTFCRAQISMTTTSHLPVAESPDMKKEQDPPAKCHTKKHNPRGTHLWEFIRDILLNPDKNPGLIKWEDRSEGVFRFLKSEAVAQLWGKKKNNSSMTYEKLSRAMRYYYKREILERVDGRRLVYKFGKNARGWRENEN
Conditions: protein: recombinant; tags: N-terminal GST; dsDNA, one strand shown. The method in brief:
as §1

For another assay, the target named is SPI1 (Homo sapiens, UniProt P17947 1-270). The settings on record: protein: recombinant; tags: N-terminal GST; dsDNA, one strand shown. The method in brief:
as §1

In the next assay the target is SPIB (Homo sapiens, UniProt Q01892 1-262). Conditions: protein: recombinant; tags: N-terminal GST; dsDNA, one strand shown. Summed up: as §1
For the next assay, the target named is T6, ELK3 (Homo sapiens, UniProt P41970 1-407).
T6 sequence: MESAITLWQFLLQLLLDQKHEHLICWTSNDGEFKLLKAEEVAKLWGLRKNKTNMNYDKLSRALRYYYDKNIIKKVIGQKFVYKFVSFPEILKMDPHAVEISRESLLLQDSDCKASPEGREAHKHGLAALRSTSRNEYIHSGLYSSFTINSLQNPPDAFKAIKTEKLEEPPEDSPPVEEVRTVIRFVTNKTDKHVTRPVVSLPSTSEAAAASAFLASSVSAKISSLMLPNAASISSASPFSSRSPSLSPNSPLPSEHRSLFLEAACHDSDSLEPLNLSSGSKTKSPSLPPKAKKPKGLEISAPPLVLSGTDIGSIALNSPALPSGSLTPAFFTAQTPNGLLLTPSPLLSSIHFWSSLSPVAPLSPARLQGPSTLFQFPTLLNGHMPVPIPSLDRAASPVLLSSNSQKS
Conditions: protein: recombinant; tags: N-terminal GST; dsDNA, one strand shown. The method in brief: as §1

A further assay has as its target T7, FEV (Homo sapiens, UniProt Q99581 1-238).
T7 sequence: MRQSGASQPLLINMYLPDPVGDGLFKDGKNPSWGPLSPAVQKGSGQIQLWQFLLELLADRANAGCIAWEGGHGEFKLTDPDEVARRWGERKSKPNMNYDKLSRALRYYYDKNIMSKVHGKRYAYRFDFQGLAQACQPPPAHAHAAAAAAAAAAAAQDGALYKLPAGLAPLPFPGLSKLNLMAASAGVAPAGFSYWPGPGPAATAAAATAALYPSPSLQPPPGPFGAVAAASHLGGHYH
The settings on record: protein: recombinant; tags: N-terminal GST; dsDNA, one strand shown. Summed up:
as §1

A further assay deals with ETV5 (Homo sapiens, UniProt P41161 1-510). The settings on record: protein: recombinant; tags: N-terminal GST; dsDNA, one strand shown. The method in brief:
as §1

The next assay has as its target HSF1 (Homo sapiens, UniProt Q00613 1-529). Conditions: protein: recombinant; tags: N-terminal GST; chain copies: 3; dsDNA, one strand shown. Summed up: as §1
In the next assay the target is T8, SPIC (Homo sapiens, UniProt Q8N5J4 1-248).
T8 sequence: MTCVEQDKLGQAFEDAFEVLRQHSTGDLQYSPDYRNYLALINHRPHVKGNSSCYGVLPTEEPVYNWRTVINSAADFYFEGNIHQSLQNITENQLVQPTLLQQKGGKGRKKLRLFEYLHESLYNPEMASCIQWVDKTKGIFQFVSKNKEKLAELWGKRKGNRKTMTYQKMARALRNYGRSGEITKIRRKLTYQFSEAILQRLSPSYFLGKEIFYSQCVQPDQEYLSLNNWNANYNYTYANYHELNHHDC
The settings on record: protein: recombinant; tags: N-terminal GST; dsDNA, one strand shown. Summed up:
as §1

The next assay concerns the target ELF4 (Homo sapiens, UniProt Q99607 1-663). The settings on record: protein: recombinant; tags: N-terminal GST; dsDNA, one strand shown. Summed up:
as §1

A further assay concerns the target T9, ELK4 (Homo sapiens, UniProt P28324-2 1-405).
T9 sequence: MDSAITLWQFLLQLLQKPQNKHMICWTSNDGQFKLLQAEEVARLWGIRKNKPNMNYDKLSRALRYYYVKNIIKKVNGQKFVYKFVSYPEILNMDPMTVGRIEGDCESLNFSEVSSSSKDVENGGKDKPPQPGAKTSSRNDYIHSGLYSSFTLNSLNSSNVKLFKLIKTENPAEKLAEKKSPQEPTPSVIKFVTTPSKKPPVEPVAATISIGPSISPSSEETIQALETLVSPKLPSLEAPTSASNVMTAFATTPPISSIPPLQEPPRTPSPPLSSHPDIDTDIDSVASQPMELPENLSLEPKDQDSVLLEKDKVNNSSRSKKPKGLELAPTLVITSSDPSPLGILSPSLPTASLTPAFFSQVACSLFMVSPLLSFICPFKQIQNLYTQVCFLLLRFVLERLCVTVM
The settings on record: protein: recombinant; tags: N-terminal GST; dsDNA, one strand shown. Summed up:
as §1

For a further assay, the target named is T10, ETV2 (Homo sapiens, UniProt O00321 1-342).
T10 sequence: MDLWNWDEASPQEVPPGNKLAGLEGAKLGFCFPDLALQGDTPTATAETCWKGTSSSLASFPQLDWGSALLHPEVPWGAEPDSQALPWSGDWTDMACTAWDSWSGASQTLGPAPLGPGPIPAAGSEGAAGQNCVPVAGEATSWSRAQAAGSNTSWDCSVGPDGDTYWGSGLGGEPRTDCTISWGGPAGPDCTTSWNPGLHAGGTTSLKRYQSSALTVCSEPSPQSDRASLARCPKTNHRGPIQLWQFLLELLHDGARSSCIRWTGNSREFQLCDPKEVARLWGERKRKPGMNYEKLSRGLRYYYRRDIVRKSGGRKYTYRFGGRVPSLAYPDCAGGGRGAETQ
The settings on record: protein: recombinant; tags: N-terminal GST; dsDNA, one strand shown. Summed up: as §1

The next assay deals with T11, ELF3 (Homo sapiens, UniProt P78545 1-371).
T11 sequence: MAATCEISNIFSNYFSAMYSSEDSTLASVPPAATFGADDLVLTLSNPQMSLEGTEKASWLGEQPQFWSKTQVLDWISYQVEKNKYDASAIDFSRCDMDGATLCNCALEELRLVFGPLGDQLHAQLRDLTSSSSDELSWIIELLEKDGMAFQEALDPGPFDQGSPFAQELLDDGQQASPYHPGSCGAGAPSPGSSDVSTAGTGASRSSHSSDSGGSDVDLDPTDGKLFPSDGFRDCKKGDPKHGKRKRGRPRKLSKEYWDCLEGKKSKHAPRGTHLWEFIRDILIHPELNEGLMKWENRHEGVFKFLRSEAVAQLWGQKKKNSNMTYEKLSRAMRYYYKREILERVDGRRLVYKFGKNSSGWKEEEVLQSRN
The settings on record: protein: recombinant; tags: N-terminal GST; dsDNA, one strand shown. The method in brief: as §1

The target of the next assay is CRX (Homo sapiens, UniProt O43186 1-299). The settings on record: protein: recombinant; tags: N-terminal GST; dsDNA, one strand shown. Summed up: as §1
The next assay concerns the target ETV1 (Homo sapiens, UniProt P50549 1-477). The settings on record: protein: recombinant; tags: N-terminal GST; dsDNA, one strand shown. Summed up:
as §1

Sequence of SPIB (Q01892 whole entry): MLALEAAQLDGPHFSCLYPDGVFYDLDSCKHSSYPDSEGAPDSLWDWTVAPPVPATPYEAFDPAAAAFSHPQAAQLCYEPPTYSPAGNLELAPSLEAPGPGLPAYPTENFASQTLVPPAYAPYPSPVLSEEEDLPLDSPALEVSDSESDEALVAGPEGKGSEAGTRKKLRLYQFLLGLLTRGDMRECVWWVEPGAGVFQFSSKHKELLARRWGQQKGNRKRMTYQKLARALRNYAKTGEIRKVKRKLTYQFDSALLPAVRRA
Sequence of ELF1 (P32519 whole entry): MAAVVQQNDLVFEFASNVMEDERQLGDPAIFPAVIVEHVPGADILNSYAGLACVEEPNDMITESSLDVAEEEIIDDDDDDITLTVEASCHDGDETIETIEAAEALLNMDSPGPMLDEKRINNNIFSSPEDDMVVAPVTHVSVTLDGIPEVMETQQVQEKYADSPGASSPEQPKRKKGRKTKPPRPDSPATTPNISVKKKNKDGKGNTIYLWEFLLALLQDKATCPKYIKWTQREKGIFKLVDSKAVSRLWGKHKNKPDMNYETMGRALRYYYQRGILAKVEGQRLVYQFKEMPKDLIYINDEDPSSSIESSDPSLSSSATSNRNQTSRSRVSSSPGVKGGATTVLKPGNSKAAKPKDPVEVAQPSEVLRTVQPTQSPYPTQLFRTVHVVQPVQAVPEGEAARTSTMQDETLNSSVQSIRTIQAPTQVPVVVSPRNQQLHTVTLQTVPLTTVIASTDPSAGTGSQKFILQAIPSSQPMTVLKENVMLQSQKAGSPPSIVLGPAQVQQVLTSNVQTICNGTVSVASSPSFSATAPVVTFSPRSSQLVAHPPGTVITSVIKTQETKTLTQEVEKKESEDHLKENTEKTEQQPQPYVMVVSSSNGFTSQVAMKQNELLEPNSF
Sequence of ETV1 (P50549 whole entry): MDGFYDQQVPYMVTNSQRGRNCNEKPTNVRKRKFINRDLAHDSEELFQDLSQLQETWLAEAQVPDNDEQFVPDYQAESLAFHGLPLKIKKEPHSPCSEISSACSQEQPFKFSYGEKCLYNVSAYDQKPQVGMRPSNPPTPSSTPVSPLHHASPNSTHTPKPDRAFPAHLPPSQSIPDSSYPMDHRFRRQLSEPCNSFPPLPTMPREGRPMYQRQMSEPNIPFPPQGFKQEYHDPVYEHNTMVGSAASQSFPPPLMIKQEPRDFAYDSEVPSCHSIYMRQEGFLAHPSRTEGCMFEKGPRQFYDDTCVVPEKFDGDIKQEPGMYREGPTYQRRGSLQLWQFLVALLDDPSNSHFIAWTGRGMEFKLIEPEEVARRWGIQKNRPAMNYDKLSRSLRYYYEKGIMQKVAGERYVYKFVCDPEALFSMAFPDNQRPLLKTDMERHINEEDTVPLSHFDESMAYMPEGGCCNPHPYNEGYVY
Sequence of ELF4 (Q99607 whole entry): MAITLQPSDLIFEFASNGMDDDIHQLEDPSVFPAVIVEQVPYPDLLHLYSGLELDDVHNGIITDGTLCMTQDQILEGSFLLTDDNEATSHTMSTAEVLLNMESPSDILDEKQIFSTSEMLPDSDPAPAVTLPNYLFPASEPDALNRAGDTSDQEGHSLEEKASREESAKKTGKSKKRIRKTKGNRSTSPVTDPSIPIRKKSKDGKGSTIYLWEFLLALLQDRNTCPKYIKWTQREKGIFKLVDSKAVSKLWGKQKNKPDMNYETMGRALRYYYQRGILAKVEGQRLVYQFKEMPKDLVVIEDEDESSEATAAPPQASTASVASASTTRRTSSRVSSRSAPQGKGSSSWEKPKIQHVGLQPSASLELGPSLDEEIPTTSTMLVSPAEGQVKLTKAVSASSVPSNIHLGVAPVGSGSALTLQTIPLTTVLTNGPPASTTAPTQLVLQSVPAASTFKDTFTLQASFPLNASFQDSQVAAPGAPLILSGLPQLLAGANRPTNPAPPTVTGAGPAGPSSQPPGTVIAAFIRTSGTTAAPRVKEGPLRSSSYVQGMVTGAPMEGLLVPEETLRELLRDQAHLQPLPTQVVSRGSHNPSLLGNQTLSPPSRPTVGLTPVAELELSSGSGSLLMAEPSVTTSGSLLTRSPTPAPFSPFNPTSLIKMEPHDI
Sequence of CRX (O43186 whole entry): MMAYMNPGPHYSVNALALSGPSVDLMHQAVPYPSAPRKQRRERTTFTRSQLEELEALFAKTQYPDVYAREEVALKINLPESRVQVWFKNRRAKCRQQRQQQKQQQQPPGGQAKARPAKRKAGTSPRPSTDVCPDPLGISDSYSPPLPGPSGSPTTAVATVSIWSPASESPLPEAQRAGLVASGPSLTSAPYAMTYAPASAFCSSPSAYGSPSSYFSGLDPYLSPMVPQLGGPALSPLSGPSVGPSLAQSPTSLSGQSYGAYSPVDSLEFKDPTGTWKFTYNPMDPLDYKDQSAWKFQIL
Sequence of ETV5 (P41161 whole entry): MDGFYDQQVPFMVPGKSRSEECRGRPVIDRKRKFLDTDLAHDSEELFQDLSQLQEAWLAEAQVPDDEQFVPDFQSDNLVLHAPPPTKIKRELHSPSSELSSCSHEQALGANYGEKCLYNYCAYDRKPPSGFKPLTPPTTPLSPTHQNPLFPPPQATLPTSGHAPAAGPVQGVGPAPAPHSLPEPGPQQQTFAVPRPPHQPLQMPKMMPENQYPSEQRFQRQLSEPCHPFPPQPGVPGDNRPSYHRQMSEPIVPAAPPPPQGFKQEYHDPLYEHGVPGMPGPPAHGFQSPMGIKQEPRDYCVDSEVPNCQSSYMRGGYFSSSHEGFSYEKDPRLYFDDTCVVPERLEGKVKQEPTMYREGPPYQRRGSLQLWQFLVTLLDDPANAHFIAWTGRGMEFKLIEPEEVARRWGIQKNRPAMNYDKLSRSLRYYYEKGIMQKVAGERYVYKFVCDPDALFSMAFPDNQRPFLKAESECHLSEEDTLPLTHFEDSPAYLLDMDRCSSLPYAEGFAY
Sequence of HSF1 (Q00613 whole entry): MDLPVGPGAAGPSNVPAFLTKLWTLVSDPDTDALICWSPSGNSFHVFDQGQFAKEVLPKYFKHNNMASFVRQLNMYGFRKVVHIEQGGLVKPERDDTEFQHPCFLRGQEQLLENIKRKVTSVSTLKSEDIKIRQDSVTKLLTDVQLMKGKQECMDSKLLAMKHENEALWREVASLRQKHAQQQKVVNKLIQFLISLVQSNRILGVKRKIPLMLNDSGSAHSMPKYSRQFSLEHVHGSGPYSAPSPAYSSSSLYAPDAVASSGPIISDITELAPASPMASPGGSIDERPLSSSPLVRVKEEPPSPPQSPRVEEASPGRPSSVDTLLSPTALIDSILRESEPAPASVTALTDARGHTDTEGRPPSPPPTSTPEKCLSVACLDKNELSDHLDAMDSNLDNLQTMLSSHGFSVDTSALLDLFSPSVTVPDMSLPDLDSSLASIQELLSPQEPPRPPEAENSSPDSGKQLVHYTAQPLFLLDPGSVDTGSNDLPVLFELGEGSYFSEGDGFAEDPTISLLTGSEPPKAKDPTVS

Regarding TAGTCC, the binding signal was 1.09 fold enrichment (6-mer frequency, TF over GST control) with FLI1; 1.05 fold enrichment (6-mer frequency, TF over GST control) with ELK1; 1.12 fold enrichment (6-mer frequency, TF over GST control) in the assay with GABPA; 1.08 fold enrichment (6-mer frequency, TF over GST control) with ERG; 1.15 fold enrichment (6-mer frequency, TF over GST control) with ELF1; 1.05 fold enrichment (6-mer frequency, TF over GST control) with EHF. The binding signal in the assay with SPI1 is 1.07 fold enrichment (6-mer frequency, TF over GST control); with SPIB, 1.06 fold enrichment (6-mer frequency, TF over GST control); with ELK3, 1.07 fold enrichment (6-mer frequency, TF over GST control); in the assay with FEV, 1.07 fold enrichment (6-mer frequency, TF over GST control); with ETV5 it was 1.14 fold enrichment (6-mer frequency, TF over GST control); in the assay with HSF1 it was 1.21 fold enrichment (6-mer frequency, TF over GST control). Besides, the binding signal was 1.16 fold enrichment (6-mer frequency, TF over GST control) with SPIC; 1.07 fold enrichment (6-mer frequency, TF over GST control) in the assay with ELF4; 1.12 fold enrichment (6-mer frequency, TF over GST control) with ELK4; 1.21 fold enrichment (6-mer frequency, TF over GST control) with ETV2; 1.13 fold enrichment (6-mer frequency, TF over GST control) with ELF3; 1.38 fold enrichment (6-mer frequency, TF over GST control) with CRX. Moreover, in the assay with ETV1, the binding signal was 1.1 fold enrichment (6-mer frequency, TF over GST control).
